Results filed as inconclusive are left out. Active and inactive are the calls of the source. Unless noted, calls come from the whole dose curve; as a rule, active = well fitted curve in the direction sought with a large enough effect in the repeat runs; inconclusive = weak or mixed curves; inactive = no such curve, though single readings can be large; an effect the other way counts as inactive or inconclusive.
Tests used:
[1] = qHTS assay to identify small molecule agonists of the peroxisome proliferator-activated receptor delta (PPARd) signaling pathway - cell viability counter screen (AID 743211); note: nearly all actives have a fitted effect of over 55% in size
Summary of the method: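 Viability of GeneBLAzer PPARd UAS-bla HEK293H cells was assessed after 17 h compound incubation at 37C, using CellTiter-Glo reagent added after the reporter read and luminescence recorded 30 min later.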

[2] = molecular target: Peroxisome proliferator-activated receptor delta (Homo sapiens) (UniProt Q03181); experiment: qHTS assay to identify small molecule agonists of the peroxisome proliferator-activated receptor delta (PPARd) signaling pathway (AID 743212; calls by dose curve)
Peroxisome proliferator-activated receptor delta (Homo sapiens), sequence (Q03181 whole entry, looked up): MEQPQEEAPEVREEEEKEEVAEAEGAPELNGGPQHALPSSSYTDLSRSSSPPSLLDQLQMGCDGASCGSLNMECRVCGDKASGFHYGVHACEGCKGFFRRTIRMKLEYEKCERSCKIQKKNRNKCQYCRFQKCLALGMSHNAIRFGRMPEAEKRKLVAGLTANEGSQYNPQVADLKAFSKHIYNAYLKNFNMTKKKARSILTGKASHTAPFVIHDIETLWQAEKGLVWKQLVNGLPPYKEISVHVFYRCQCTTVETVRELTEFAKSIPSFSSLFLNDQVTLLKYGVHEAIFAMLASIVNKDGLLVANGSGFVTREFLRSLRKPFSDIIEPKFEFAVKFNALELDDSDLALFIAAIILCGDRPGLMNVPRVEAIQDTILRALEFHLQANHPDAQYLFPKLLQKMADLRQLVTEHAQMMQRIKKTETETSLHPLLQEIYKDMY
Summary of the method: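 Read-out: beta-lactamase FRET fluorescence after 2 h room-temperature incubation with LiveBLAzer B/G substrate. Cells were HEK293H carrying a UAS-bla reporter for PPARd, treated at 37 C with DMSO-dissolved compounds.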

[3] = qHTS assay to identify small molecule antagonists of the peroxisome proliferator-activated receptor delta (PPARd) signaling pathway - cell viability counter screen (AID 743213); note: nearly all actives have a fitted effect of over 50% in size
Summary of the method: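 Agonist-stimulated (L165041, 300 nM final) HEK293H PPARd UAS-bla cells are exposed to compounds for 17 h at 37 C, and ATP-based luminescence (CellTiter-Glo) from the same wells reports cytotoxicity.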

[4] = qHTS assay to identify small molecule agonists of the farnesoid-X-receptor (FXR) signaling pathway - cell viability counter screen (AID 743218); note: nearly all actives have a fitted effect of over 45% in size
Summary of the method: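 Cells were seeded, left 5 h at 37 C and 5% CO2, then dosed with compound in DMSO for 16 h. After the beta-lactamase FRET read, CellTiter-Glo was added and luminescence measured 30 min later.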

[5] = qHTS assay to identify small molecule antagonists of the farnesoid-X-receptor (FXR) signaling pathway - cell viability counter screen (AID 743221; active = well fitted cell-killing curve with a large enough effect in the repeat runs, not every such curve was filed as active; note: nearly all actives have a fitted effect of over 50% in size)
Summary of the method: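 Quantitative HTS of the Tox21 10K library run in parallel with the beta-lactamase reporter read. HEK 293T cells carrying a UAS-driven bla reporter got compound and 50 uM CDCA (final) for 16 h; ATP-based luminescence followed.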

[6] = molecular target: Vitamin D3 receptor (Homo sapiens) (UniProt P11473); experiment: qHTS assay to identify small molecule agonists of the vitamin D receptor (VDR) signaling pathway (AID 743222; calls by dose curve)
Vitamin D3 receptor (Homo sapiens), sequence (P11473 whole entry, looked up): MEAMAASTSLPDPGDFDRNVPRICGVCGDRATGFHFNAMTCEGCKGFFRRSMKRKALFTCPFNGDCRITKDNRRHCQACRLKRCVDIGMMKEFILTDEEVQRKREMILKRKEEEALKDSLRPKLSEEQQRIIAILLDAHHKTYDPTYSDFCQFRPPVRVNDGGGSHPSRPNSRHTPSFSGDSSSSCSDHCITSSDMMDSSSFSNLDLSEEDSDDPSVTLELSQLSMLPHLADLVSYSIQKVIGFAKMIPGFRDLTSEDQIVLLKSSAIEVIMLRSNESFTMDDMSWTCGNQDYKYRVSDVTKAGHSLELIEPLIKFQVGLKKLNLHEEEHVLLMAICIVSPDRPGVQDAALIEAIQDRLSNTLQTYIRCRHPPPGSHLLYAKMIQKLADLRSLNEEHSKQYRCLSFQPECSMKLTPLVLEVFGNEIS
Summary of the method: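 Cells carrying a VDR-driven beta-lactamase reporter are seeded at 2,000 per well and rested 4 h. Compounds in DMSO are added for 16 h at 37C, and FRET substrate fluorescence is measured after 2 h at room temperature.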

Measured: Potency

O=C(/N=N/C(=O)OCc1ccccc1)OCc1ccccc1
inactive: all assays above

COc1cc2c(cc1OC)C(=O)CC2
inactive: all assays above

CC(C)N(c1ccccc1)C(C)C
not listed: [6]
inactive: all other assays above

From PubChem BioAssay (Tox21)
